Assay results: PubChem BioAssay (EPA / NIEHS)
Results filed as inconclusive are left out. Activity calls are given as the source filed them. The calls were made as follows: active = hit-call score of the fitted dose curve at least 0.9, where 1 is the maximum; inconclusive = response in the unintended direction; inactive = score below 0.9.

assay: CCTE_Harrill_HTTr_CellCount_MCF7: CCTE's Cell Proliferation Assessment for the High-Throughput Transcriptomics (HTTr) Platform, Harrill Lab (AID 2284012);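 also: intended direction is loss of nuclei count meaning fewer cells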
Description: This is a cell-based assay that evaluates cell viability and cell growth using high content imaging to count the number of Hoechst-labeled nuclei that are present in an assay well in 384-well format.This is a cell-based assay that evaluates cell viability and cell growth in MCF-7 cells. This was part of a full screening experiment. High content imaging is used to count the number of Hoechst-labeled nuclei that are present in an assay well in 384-well format.The assay component endpoint CCTE_Harrill_HTTr_CellCount_MCF7 was analyzed with bidirectional fitting relation to DMSO as the negative control and baseline of activity. Using a type of viability reporter, loss-of-signal activity can be used to understand changes in cell count. To generalize the intended target to other relatable targets, this assay endpoint is annotated to cell cycle, where the subfamily is cell count.
Chemicals were tested in MCF7 cells in an eight point dilution series with a six hour exposure duration.

Row | Compound | outcome
1 | Oc1c(Cl)c(Cl)c(Cl)c(Cl)c1Cl | inactive
2 | CCOC(=O)C(O)(c1ccc(Cl)cc1)c1ccc(Cl)cc1 | inactive
3 | CCCCCCCCCc1ccc(O)cc1 | inactive
4 | O=S(=O)(O)C(F)(F)C(F)(F)C(F)(F)C(F)(F)C(F)(F)C(F)(F)F | inactive
5 | CCCCCCCCOC(=O)c1ccccc1C(=O)OCCCCCCCC | inactive
6 | CC1=C2C[C@H]3[C@@H](CC=C4C[C@@H](O)CC[C@@]43C)[C@@H]2CC[C@]12O[C@@H]1C[C@H](C)CN[C@H]1[C@H]2C | inactive
7 | c1ccc(-c2ccccc2)cc1 | inactive
8 | ClC(Cl)=C(c1ccc(Cl)cc1)c1ccc(Cl)cc1 | inactive
9 | CCCCCCOC(=O)c1ccccc1C(=O)OCCCCCC | inactive
10 | Cc1cc(-c2ccc(N)c(C)c2)ccc1N | inactive
11 | CCC(C)(c1ccc(O)cc1)c1ccc(O)cc1 | inactive
12 | CCOP(=S)(OCC)SCSC(C)(C)C | inactive
13 | ClC1=C(Cl)[C@]2(Cl)[C@@H]3[C@H]4C[C@H]([C@@H]5O[C@H]45)[C@@H]3[C@@]1(Cl)C2(Cl)Cl | inactive
14 | O=C(O)C(F)(F)C(F)(F)C(F)(F)C(F)(F)C(F)(F)F | inactive
15 | O=C(O)C(F)(F)C(F)(F)C(F)(F)C(F)(F)C(F)(F)C(F)(F)C(F)(F)C(F)(F)C(F)(F)F | inactive
16 | Clc1ccc(C(c2ccccc2Cl)C(Cl)(Cl)Cl)cc1 (centres undefined) | inactive
17 | CCOCCOC(C)=O | inactive
18 | Cc1ccccc1O | inactive
19 | O=C(N[C@H]1CN2CCC1CC2)c1cc2ccoc2cn1 | inactive
20 | CCC(C)(CC)c1cc(NC(=O)c2c(OC)cccc2OC)on1 | inactive

Row | Compound | outcome
21 | O=S(=O)(O)C(F)(F)C(F)(F)C(F)(F)C(F)(F)F | inactive
22 | Cc1cc(O)ccc1Cl | inactive
23 | CCCN(CCC)N=O | inactive
24 | Cc1cccc(C)c1N | inactive
25 | O=C(NC(=O)c1c(F)cccc1F)Nc1cc(Cl)c(OC(F)(F)C(F)F)c(Cl)c1 | inactive
26 | CC(C)(c1ccccc1)c1ccc(O)cc1 | inactive
27 | Cc1cc2c3c(c1)C(c1ccccc1)=N[C@@H](NC(=O)c1ccncc1)C(=O)N3CC2 | inactive
28 | CCSC(=O)N(CC)C1CCCCC1 | inactive
29 | O=C(O)C(F)(F)C(F)(F)C(F)(F)C(F)(F)C(F)(F)C(F)(F)C(F)(F)C(F)(F)F | inactive
30 | C=CC(N)=O | inactive
31 | CC#Cc1cc(C)nc(Nc2ccccc2)n1 | inactive
32 | CCCCCCCCCC[N+](C)(C)CCCCCCCCCC | inactive
33 | Nn1cnnc1 | inactive
34 | ClC1=C(Cl)[C@]2(Cl)[C@@H]3[C@@H](Cl)[C@H]4O[C@H]4[C@@H]3C1(Cl)C2(Cl)Cl | inactive
35 | Clc1ccc(C(Cl)(Cl)Cl)cc1 | inactive
36 | Cc1ccc(O)c(C)c1 | inactive
37 | Sc1ccccc1 | inactive
38 | C[C@]12CCC(=O)C=C1CC[C@@H]1[C@@H]2CC[C@@]2(C)[C@H]1CC[C@]2(C)O | inactive
39 | COS(=O)(=O)OC | inactive
